# This is a sample that favours compounds with a hit; in the whole collection about 12% have one here.
# m-calpain inh: inhibitors of pig calpain II, primary screen, biochemical, fluorogenic peptide substrate, 1536-well; purified calpain II, 30 min; inhibition, % at 16 µM; 220,000 tested, 0.37% active; AID 1236, 2008;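 active = inhibition above about 50%, limit read from the data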
# Lmaj promast: Leishmania major promastigote growth inhibition, primary screen; Leishmania major promastigotes, resazurin fluorescence viability; 200,000 tested, 9% active; inhibition, % at 10 µM; in the data active = inhibition above about 50%;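 also: promastigotes grown with compound for 44 hours at 28 °C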
# WT yeast gro inh: growth inhibition of WT strain, primary screen, mitochondrial fusion inhibitor project, WT and mutant strains, chemical genetic; inhibition, % at 10 µM; mitochondrial fusion phenotypic screen; 190,000 tested, 2.1% active; in the data active = inhibition above about 58%; tested in S. cerevisiae
# ROMK primary: ROMK potassium channel modulators, primary screen, cell-based, thallium flux, MLSMR library; 130,000 tested, 2% active; B-score at 10 µM; AID 1918, 2009; Tet-inducible ROMK, thallium flux fluorescence; actives lie on both sides;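 active = signal ratio slope over the read window, or its plate-corrected B-score, at least 3 SD from the plate mean, either direction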;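 also: B-score of the F/F0 ratio slope over 7 to 12 s after thallium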
# Cl transport mod: KCC2 cotransporter modulators, thallium flux, primary screen, cell-based, HEK293 KCC2, FluoZin-2 fluorescence, MLSMR; B-score of Tl+ flux slope (higher = more flux/activation; lower = inhibition) at 10 µM; Solute carrier family 12 member 5 (Homo sapiens), Q9H2X9; AID 1456, 2008; 190,000 tested, 2.2% active; KCC2 cells, thallium flux FluoZin-2 fluorescence;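 active = thallium flux slope and its plate-corrected score both differing from the plate sample mean at a set confidence after two filtering rounds, in either direction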;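 also: slope of fluorescence scaled to starting intensity during 10 to 20 s after thallium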
# Starred values were filed as active, the others as inactive; i = inactive; · = no result shown.
SMILES,m-calpain inh,Lmaj promast,WT yeast gro inh,ROMK primary,Cl transport mod
O=C(CCN1CCOCC1)NCC(=O)Nc1ccc(Br)cc1C(=O)c1ccccc1,-6,-3,-2,·,·
CC/C(=N\Nc1ccccc1)c1c(O)n(-c2ccccc2)c(=O)[nH]c1=O,30,·,·,·,-0.72
Cc1ccc(N2C(=O)NC(=O)/C(=C\c3cc(C)n(-c4sc5c(c4C#N)CCCC5)c3C)C2=O)cc1,-33,-6,10,·,-0.015
CC(C)N1CCN(c2ccc(O)cc2)CC1,6,56*,-7,·,0.74
CCCCCc1nc2ccccc2c(=O)n1-c1ccc(Cl)cc1[N+](=O)[O-],-14,-2,-20,·,0.027
CC(=O)Nc1cc(C(=O)N2CCC3(CC2)OCCO3)ccc1S(=O)(=O)c1ccc(C)cc1,-29,-7,3,0.0086,·
O=C(O)C12C3CCCC1C32c1ccccc1 (stereo not drawn),-7,-7,19,·,0.69
O=C1CCCC2C3CCCN4CCCC(CN12)C34 (stereo not drawn),11,-6,-13,-0.022,-0.41
C=C(CO)CC1CC(O)[C@]2(C)OC3CC4OC5C[C@]6(C)O[C@]7(C)CCC8OC9C[C@]%10(C)OC%11C(C)=CC(=O)OC%11CC%10OC9C[C@@H](C)C8OC7CC6O[C@]5(C)C/C=C\C4OC3CC2O1 (stereo partly drawn),-70,56*,11,·,0.86
N#CC1=C(N)Oc2c(c(=O)sc3ccccc23)C1c1cccnc1 (stereo not drawn),4,81*,7,0.62,-1.7
CN1CCC(OC(=O)C2c3ccccc3Oc3ccccc32)CC1,-27,86*,3,-1.2,-1.2
CCN(CC)c1ccc(CC2C(=O)N(C)C(=O)N(C)C2=O)cc1,-4,2,-13,·,1.9
Cc1ccc(Cn2cc(C=O)c(-c3ccc(C)cc3)n2)cc1,-3,3,28,-0.44,0.21
O=C1NC(=O)N(Cc2ccco2)C(=O)/C1=C/c1ccc(-c2cccc([N+](=O)[O-])c2)o1,-6,99*,13,·,-0.77
Cc1cccc(CN2CCCC(C(=O)c3cccc(OC(C)C)c3)C2)n1 (stereo not drawn),21,60*,15,-0.66,0.063
Cc1[nH]c2c(Cl)cccc2c1CCN,·,56*,·,·,-0.51
Cc1ccsc1C(=O)C1CCCN(Cc2ccc(-n3cccn3)cc2)C1 (stereo not drawn),-7,-1,-15,-1.3,-0.59
Nc1cc(Cl)c2nonc2c1[N+](=O)[O-],-13,98*,-4,·,-0.22
CCOC(=O)c1c(C)n(Cc2ccccc2)c2ccc(OCC(O)Cn3nc(C)nc3C)cc12 (stereo not drawn),-105,12,7,·,0.048
CCNC(=O)NNC(=O)C1CC(c2cccnc2)=NO1 (stereo not drawn),-22,-9,4,0.0024,0.55
COC(=O)C1=C(N)Oc2c(c(=O)oc3ccccc23)C1c1cccnc1 (stereo not drawn),2,9,3,-0.64,-2.8
COc1cc2c(cc1OC)-c1c3c(cc4c1[C@@H](C2)N(C)CC4)OCO3,-34,97*,-2,-1.2,0.004
CC(C)CCOC(=O)c1c(N)n(CC2CCCO2)c2nc3ccccc3nc12 (stereo not drawn),i,100*,4,·,-1.5
CSc1ccc(C(=O)C2CCCN(Cc3cnc(SC)nc3)C2)cc1 (stereo not drawn),32,94*,34,-1.1,0.12
Cc1cccc(NP(=O)(Oc2ccccc2F)Oc2ccccc2F)c1,29,57*,58,·,0.022
SMILES,m-calpain inh,Lmaj promast,WT yeast gro inh,ROMK primary,Cl transport mod
O=c1cccc2n1CC1CC2CN(C(c2ccccc2)c2sc3ncnn3c2O)C1 (stereo not drawn),0,-7,0,·,-0.32
O=C(c1cccc2ccccc12)C1CCCN(C2CCC2)C1 (stereo not drawn),-8,74*,4,-0.26,1.4
COc1cccc(NP(=O)(Oc2ccc(Cl)cc2)Oc2ccc(Cl)cc2)c1,38,9,63*,1.3,-0.052
C=CCSc1nc2c(c(-c3ccsc3)c1C#N)CN(C)CC2,-37,·,·,·,-2.5
O=C1NC(=O)N(c2ccc3c(c2)OCO3)C(=O)/C1=C/c1ccc(N2CCCCC2)o1,17,7,17,-3.6*,·
COc1ccccc1CCNC1C2CC3CC(C2)CC1C3 (stereo not drawn),-15,17,1,-2.2,0.022
Cc1ccsc1C(=O)C1CCCN(Cc2cccc(-n3cccn3)c2)C1 (stereo not drawn),-3,58*,12,0.045,·
